# Measured values: PubChem BioAssay AID2685 (National Center for Advancing Translational Sciences (NCATS), 2010)
# Hit rate of the full screen: of about 320,000 compounds, about 2,100 (0.66%) were called active. About 53% were inconclusive and are not listed. Calls come from the whole dose curve; as a rule, active = well fitted inhibition curve with a large enough effect in the signal ratio, with a control signal flat (not every such curve was filed as active); inconclusive = small, poorly fitted or top-dose-only effect, or effect the other way, or a change in a side signal; inactive = flat fitted curve, though single readings scatter; the % refers to the signal ratio. For the sample, actives were picked, then their nearest neighbours and some compounds at random.
# Assay: qHTS Assay for Lipid Storage Modulators in Drosophila S3 Cells;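 for cell number change: cells counted by Cell Tracker Red CMTPX staining in the red channel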; for lipid storage change, negative = inhibition: % is set by controls: 0 for no effect and ±100 for the full control effect
# Conditions: BODIPY lipid droplet fluorescence, 18-24 h, cells fed with added oleic acid; cell number change: measured here: cell count max response; series mostly up to 46.1 µM; lipid storage change, negative = inhibition: at the top concentration
# Outline: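 Laser-scanning cytometry quantifies lipid droplet accumulation (500–530 nm total intensity; droplet/cell object ratio) in oleic acid-fed (400 uM added) Drosophila S3 cells treated with a concentration series. 20 uM Triacsin C defined 100% inhibition.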
# Potency is the fitted concentration of half-maximal effect.
Compound,"lipid storage change, negative = inhibition",cell number change [%],outcome,Potency
CS(=O)(=O)N(CC(=O)NCC1CCCO1)c1cccc(Cl)c1 (stereo unspecified),-1.35% (inactive),,,
O=C(CCCc1ccccc1)c1ccc2c(c1)OCCO2,5.96% (inactive),-0.322,,
CCCCC(=O)Nc1ccc(NC(=O)c2cnccn2)cn1,-6.31% (inactive),3.06,,
Cc1ccc(NC(=O)CSc2ccccc2NC(=O)c2cccc(Cl)c2)cc1Cl,-2.45% (inactive),-1.09,,
O=C(Cn1cc(S(=O)(=O)Cc2ccccc2F)c2ccccc21)N1CCOCC1,-4.09% (inactive),9.64,,
O=C(CCN1C(=O)/C(=C\c2ccccc2F)SC1=S)N1CCCCC1,0.243% (inactive),13.6,,
COc1ccc(OC)c(C2=NOC(C(=O)NCc3cccs3)C2)c1 (stereo unspecified),-0.872% (inactive),19.5,,
CCOC(=O)C1=C(C)OC(N)=C(C#N)C1c1ccccc1 (stereo unspecified),8.87% [at 9.22 µM] (inactive),2.6,,
CCOc1ccc(S(=O)(=O)Oc2ccc3ccccc3c2)cc1,-14.9% (inactive),-10,,
COc1ccccc1NC(=O)C1CCCN(c2cnccn2)C1 (stereo unspecified),,17.3,inactive,
CN(C)c1ccc(/C=C/C(=O)c2ccc3c(c2)OCCO3)cc1[N+](=O)[O-],,33.3,inactive,
N#CCCN(C(=O)COc1ccc(C#N)cc1)c1ccc(F)cc1,,6.15,inactive,
CCCCC1CCC(C(=O)N(C)CC(=O)Nc2cccc(F)c2)CC1 (stereo unspecified),,20.8,,0.651 µM (active)
CN(C)S(=O)(=O)c1ccc(N2CCCC2)c(C(=O)Nc2ccccc2OC(F)F)c1,9.18% (inactive),29.4,,
CCc1c(C)sc(NC(=O)c2cc(C(C)C)on2)c1C#N,4.2% (inactive),4.86,,
Cc1c(NC(=O)c2n[nH]c(=O)c3ccccc23)c(=O)n(-c2ccccc2)n1C,-4.65% (inactive),5.44,,
COc1ccc(-c2ccc(CCC(=O)O)n2-c2ccccc2O)cc1,2.11% (inactive),6.08,,
COc1ccccc1C(=O)Nc1nnc(SCC(=O)NCc2ccco2)s1,,-7.8,,20.6 µM (active)
COc1ccc2[nH]c(=O)c(CN(C(=O)C3CCCO3)c3ccc(C)cc3)cc2c1 (stereo unspecified),22.5% (inactive),-16.8,,
O=C(Nc1cccc(-n2cnnn2)c1)c1ccco1,9.61% (inactive),-16.6,,
COc1cc(/C=C/C(=O)NC(C)C2CC3CCC2C3)cc(OC)c1OC (stereo unspecified),,13.5,,2.91 µM (active)
CC(C)(C)c1ccc(OCCC(=O)OCC(=O)Nc2cccnc2Cl)cc1,-4.76% (inactive),-11.9,,
COC(=O)c1ccccc1Oc1ccc(NC(=O)CCCl)cc1,7.03% (inactive),-3.28,,
COc1ccc(N2CC(C)Cn3c2nc2c3c(=O)n(CCN3CCOCC3)c(=O)n2C)cc1 (stereo unspecified),,5.05,,2.06 µM (active)
O=C(NCc1ccccc1Cl)C1CCC(=O)N(CCCN2CCCC2=O)C1 (stereo unspecified),-1.29% (inactive),-14.7,,

Compound,"lipid storage change, negative = inhibition",cell number change [%],outcome,Potency
Cc1cccc2cc3c(N)c(C(=O)Nc4ccc(N5CCOCC5)cc4)sc3nc12,5.73% (inactive),-1.66,,
Cc1cccc(C(=O)NC2CCCCCCC2)c1,6.47% (inactive),5.98,,
CC(=O)c1ccc(NC(=O)Cn2cnc(S(=O)(=O)N3CCOCC3)c2)cc1,,-2.31,inactive,
CCCN1CCC(=NNc2ccc(S(N)(=O)=O)cc2[N+](=O)[O-])CC1,-4.49% (inactive),-0.104,,
COc1ccc(C(C)=O)cc1COC(=O)c1cccnc1Cl,-19.8% (inactive),20.9,,
O=C(COC(=O)CCN=C1NS(=O)(=O)c2ccccc21)NNC(=O)c1ccccc1,-1.99% [at 0.0737 µM] (inactive),-17.2,,
O=C(Cc1cccs1)N(Cc1ccco1)C1(C(=O)NC2CCCC2)CCCCC1,,-17,,3.66 µM (active)
COc1ccccc1NC(=O)CC1C(=O)Nc2ccccc2N1C(=O)c1ccccc1 (stereo unspecified),-3.67% (inactive),5.14,,
O=C(c1ccc([N+](=O)[O-])cc1)N1CCN(Cc2ccccc2)CC1,4.25% (inactive),11.4,,
Cc1cc(C)nc(NC(=O)c2c(Cl)cccc2Cl)n1,-9.48% (inactive),0.843,,
CCN1CCCC1CNC(=O)C(=O)NC (stereo unspecified),-3.62% (inactive),1.27,,
CNc1ccc(Oc2c(F)c(F)nc(F)c2F)cc1,5.56% (inactive),-27.7,,
CC(Nc1nc2ncn(Cc3ccccc3)c2c(=O)[nH]1)C(=O)O (stereo unspecified),1.98% (inactive),-0.475,,
COc1cc(/C=C2\SC(=S)N(CCC(=O)Nc3cccc(O)c3)C2=O)cc(OC)c1OC,,10.2,,3.66 µM (active)
O=C(CN1C(=O)/C(=C\c2cccs2)SC1=S)Nc1cccc(C(=O)O)c1,-1.3% (inactive),24,,
N#CC(C(=O)Nc1ccccc1)=C1CCCCC1,,,inactive,
Cc1c(NC(=O)C2(c3ccccc3)CCOCC2)c(=O)n(-c2ccccc2)n1C,-12.2% (inactive),-18.3,,
O=[N+]([O-])c1ccccc1/C=N/N1CCN(Cc2ccccc2)CC1,,-5.28,,1.3 µM (active)
CCCCn1nnnc1SCC(=O)NCc1ccco1,,0.128,,23.1 µM (active)
O=C(O)c1ccccc1-n1cnnn1,-27.2% (inactive),-10.9,,
CCOC(=O)NCc1ccc2[nH]c(C)cc2c1,-10.1% (inactive),16.1,,
O=C(Nc1ncc(Cc2cccc(Cl)c2)s1)C1CCCO1 (stereo unspecified),0.772% (inactive),-0.923,,
O=C(NC1CCOC1)c1ccc(OC2CCN(CCc3ccccc3)CC2)cc1 (stereo unspecified),-5.98% (inactive),-24,,
Cc1cc(Br)c2nc3c(c(C(=O)O)c2c1)CCCCC3,-4.98% (inactive),-0.276,,
CC(=O)N1c2ccc(S(=O)(=O)N3CCCC3)cc2CC1C(=O)NCc1ccc(N(C)C)cc1 (stereo unspecified),,12.7,inactive,

Compound,"lipid storage change, negative = inhibition",cell number change [%],outcome,Potency
Clc1cccc(NC2=NCCC2)c1,,-7.84,,25.9 µM (active)
O=C(NNC1CC(=O)N(c2ccc(Cl)cc2)C1=O)c1ccccn1 (stereo unspecified),-2.98% (inactive),6.05,,
COc1cc(NC(=S)NCc2cccnc2)cc(OC)c1OC,7.12% (inactive),5.48,,
Cc1cccc(C(=O)Nc2ccc(C)c(OC(=O)c3cccc(C)c3)c2)c1,0.347% (inactive),-20.4,,
Cc1ccc(-c2ccc(S(=O)(=O)NCc3ccco3)cc2)cc1,12.3% (inactive),2.5,,
O=C(C1COc2ccccc2O1)N1CCN(c2ccccc2O)CC1 (stereo unspecified),37.9% (inactive),-2.02,,
Cc1cccn2c(=O)c(/C=C(\C#N)S(=O)(=O)c3ccccc3)c(Oc3ccc(Cl)cc3)nc12,2.66% (inactive),-10.2,,
COc1ccc(CC(=O)NNC(=O)COc2ccc(Br)cc2C)cc1OC,14.4% (inactive),1.07,,
COc1ccc(C(=O)N2CCCC(C(N)=O)C2)cc1S(=O)(=O)N1CCOCC1 (stereo unspecified),-1.8% (inactive),10.1,,
Cc1nc(-c2ccccc2)sc1-c1nc(-c2ccncc2)ncc1S(=O)(=O)c1ccccc1,,12.5,inactive,
CS(=O)(=O)N(Cc1ccccc1)c1ccc(C(=O)N2CCc3ccccc3C2)cc1,-15.5% (inactive),13.2,,
COc1ccc(Cl)cc1NC(=O)C1CCCN(S(=O)(=O)c2cccc3nonc23)C1 (stereo unspecified),6.59% (inactive),8.35,,
N#Cc1ccccc1S(=O)(=O)N1CCN(S(=O)(=O)c2ccc(Br)c(C(=O)O)c2)CC1,-3.74% (inactive),,,
Cc1ccc(S(=O)(=O)N2CCN(C(=O)CSc3ccc(Cl)cc3)CC2)cc1,-23.2% (inactive),-6.45,,
Cc1cc(C)c(OCCCCCNCCO)c(C)c1,,-17.5,,25.9 µM (active)
CS(=O)(=O)N1CCC(C(=O)N2CCN(c3ccccc3F)CC2)CC1,-2.62% (inactive),9.98,,
COC(=O)CC1C(=O)NC2CCCCC2N1C(=O)c1ccccc1 (stereo unspecified),9.33% (inactive),-6.42,,
Cc1cc(C)n(-c2ccc(C(=O)NC3CCCCC3)cc2)n1,14.6% (inactive),17.4,,
CSc1cccc(NC(=O)C(C)NS(=O)(=O)c2ccc(F)cc2)c1 (stereo unspecified),,,inactive,
CC1=CC(C)C2C(=O)N(O)C(=O)C2C1 (stereo unspecified),,-17.9,,20.6 µM (active)
O=C(c1ccc(-c2ccccc2)c(F)c1)C1CCCN(CCCn2cccn2)C1 (stereo unspecified),,2.71,inactive,
CNC(=O)c1oc(-c2ccc(Cl)cc2)nc1C,,,,2.59 µM (active)
COc1cc(C(=O)NC(c2ccccc2)c2ccccc2)cc(Cl)c1OC,-11.7% (inactive),14.2,,
CC(C)n1cnc2c(Nc3cccc(Cl)c3)nc(NCCCO)nc21,-22.1% (inactive),1.01,,
COc1ccc2c(c1)CCc1c(C(=O)NCc3ccc(Cl)cc3)noc1-2,-2.21% (inactive),3.58,,

Compound,"lipid storage change, negative = inhibition",cell number change [%],outcome,Potency
CCn1c(SCc2nc3sc(C(=O)O)c(C)c3c(=O)[nH]2)nc2ccccc21,,,,20.6 µM (active)
Cc1ccc(C(=O)N2CCN(c3ccc(NC(=O)c4ccc5c(c4)OCCO5)cc3)CC2)cc1,0.0275% (inactive),,,
CC(NC(=O)COC(=O)CCN1C(=O)C2CC=CCC2C1=O)c1ccc(Br)cc1 (stereo unspecified),,1.69,,9.2 µM (active)
CC1CN(C(=O)c2ccc(COc3ccc4ccccc4c3)o2)CC(C)O1 (stereo unspecified),,18.9,inactive,
CC(=O)N1CCc2cc(S(=O)(=O)CCC(=O)N3CCN(c4ccccn4)CC3)ccc21,11.4% (inactive),3.02,,
COCc1cc(CN2CCN(Cc3ccsc3)C(CCO)C2)ccc1OC (stereo unspecified),-2.77% (inactive),9.7,,
CCOC(=O)CNC(=O)CSc1nc(Cc2cccs2)nc2ccccc12,-32.5% (inactive),-11.5,,
CCCCN(CC)C(=O)c1oc2ccc(S(=O)(=O)N3CCCC3)cc2c1C,,-20.1,,11.6 µM (active)
CCOc1ccc(CC(C(=O)NN)C(=O)NN)cc1CN(C)C,,-6.71,,18.4 µM (active)
COc1ccc(N2C(=O)NC(NC(=O)C(C)(C)C)(C(F)(F)F)C2=O)cc1 (stereo unspecified),4.27% (inactive),-16.8,,
CCC(C)C(NC(=O)c1ccc(Cl)cc1)C(=O)O (stereo unspecified),4.26% (inactive),-1.98,,
Cc1cccc(OCC(=O)N2CCN(C(=O)c3ccc([N+](=O)[O-])cc3)CC2)c1,9.63% (inactive),2.07,,
COc1cc(/C=C2\SC(=S)N(CCC(=O)Nc3ccccc3)C2=O)cc(OC)c1OC,-5.12% [at 9.22 µM] (inactive),15,,
CC1(C)N=C(N)N=C(N)N1c1cccc(C(=O)O)c1,,9.53,,29.1 µM (active)
O=c1ncn(-c2ccccc2C(F)(F)F)c2ncccc12,14.1% (inactive),-1.22,,
Cc1cc(C)c(S(=O)(=O)N2CCN(C(=O)N(C)C)CC2)c(C)c1,-7.06% (inactive),-11,,
Cc1cc(C(=O)NC2CCC(C)CC2)c(C)o1 (stereo unspecified),-14.9% (inactive),-8.31,,
C=CCSc1nnc(CC(OC)OC)n1-c1ccccc1,,,inactive,
O=C(COc1ccc([N+](=O)[O-])cc1)N1CCc2ccccc2C1,,20,inactive,
CC1=Nc2ccccc2N=C(NC(=O)CSC(=S)N2CCCCC2)C1c1ccccc1 (stereo unspecified),4.9% (inactive),11.1,,
COC(=O)c1cc(C(=O)OCC(=O)NCc2cccs2)cc([N+](=O)[O-])c1,-3.38% (inactive),-8.04,,
CCOc1ccc(N(CC(=O)NCCSCc2ccc(Cl)cc2)S(C)(=O)=O)cc1,,-19.8,,9.2 µM (active)
